MLLE-PAM2 inh: blocks PAM2 peptide binding to the PABP1 MLLE domain | 360,000 compounds, 0.36% hits | P11940 | inhibition, % at 20 µM | AID 588489 | GST-MLLE / FITC-PAM2 fluorescence polarization; in the data active means inhibition above about 35%, passing the limit was not always enough;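 further: plate controls were DMSO wells with GST-MLLE for no effect and wells lacking GST-MLLE protein for full effect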
Target sequence (P11940 whole entry, looked up, the tested form may be a part): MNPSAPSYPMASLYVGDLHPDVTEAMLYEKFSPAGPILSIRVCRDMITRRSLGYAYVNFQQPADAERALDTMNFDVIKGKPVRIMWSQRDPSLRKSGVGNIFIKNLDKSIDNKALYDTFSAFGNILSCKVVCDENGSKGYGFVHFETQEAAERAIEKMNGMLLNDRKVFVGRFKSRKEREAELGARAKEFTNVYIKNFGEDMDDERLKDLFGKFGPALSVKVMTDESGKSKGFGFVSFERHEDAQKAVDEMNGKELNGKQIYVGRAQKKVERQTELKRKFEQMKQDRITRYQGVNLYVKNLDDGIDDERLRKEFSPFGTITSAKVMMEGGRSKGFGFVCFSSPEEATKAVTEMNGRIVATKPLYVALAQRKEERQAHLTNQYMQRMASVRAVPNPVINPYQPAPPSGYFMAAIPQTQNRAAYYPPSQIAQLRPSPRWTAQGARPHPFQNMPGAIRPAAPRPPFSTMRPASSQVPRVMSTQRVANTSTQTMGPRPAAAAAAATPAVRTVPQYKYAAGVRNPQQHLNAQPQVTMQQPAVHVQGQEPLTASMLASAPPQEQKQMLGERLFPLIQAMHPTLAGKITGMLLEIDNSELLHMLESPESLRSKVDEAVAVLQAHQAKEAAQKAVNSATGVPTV
GRK2 inh: blocks RNA aptamer binding to human GRK2 | P25098 | bead flow cytometry, FAM-aptamer displacement from GRK2 | inhibition of aptamer binding, % at 10 µM | 330,000 compounds, 0.59% hits | AID 488847;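 active means inhibition of aptamer binding above 40%, roughly 3 SD of noise, on plates passing a quality check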;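 further: median bead fluorescence of bound FAM aptamer so fluorescent compounds give negative values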
PERK inh: human PERK inhibition, primary cell-based screen; Q9NZJ5; CHO PERK-DD fusion, SEAP luminescence translation reporter; inhibition, % at 5.6 µM; 220,000 compounds, 0.17% hits; AID 1416;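 active means inhibition above the mean inhibition of all tested compounds plus 3 SD, set separately per screening campaign, cut at about 2.9% in these data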;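 further: PERK kinase domain activated by AP20187 dimerizer at 100 nM; 0% = DMSO with dimerizer and 100% = rapamycin at 8.4 µM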
PABP FP inh: PABP-poly(A) binding inhibition. 290,000 compounds, 1% hits. inhibition, % at 35 µM. AID 2014. PABP-poly(A) RNA binding, fluorescence polarization;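 further: calls also rest on retests at 20 µM and on dose response follow-up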
eIF4H inh: inhibitors of RNA binding by human eIF4H; inhibition, % at 35 µM; eIF4H fluorescence polarization binding assay; 290,000 compounds, 0.94% hits; Q15056; AID 2012;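 further: calls also rest on retests at 20 µM and on dose response follow-up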
* hit, by the source's call. Sampled rows, rich in hits. Any-hit rate of the full collection: about 1.9%. Unless noted, how the calls were made is not given here.

Screening CCCC[n+]1c2ccccc2cc2ccccc21 returned MLLE-PAM2 inh -82.5, GRK2 inh 1.0, PABP FP inh 67.5* and eIF4H inh 14.1.
Screening Cc1ccc(C)c(Cn2nnc3c(=O)[nH]c(C4CCN(C(=O)c5ccco5)CC4)nc32)c1 returned MLLE-PAM2 inh 0.5, GRK2 inh 2.0, PABP FP inh 12.4 and eIF4H inh -14.0.
Screening COc1ccccc1OCC(=O)Sc1ccc(C)cc1 returned MLLE-PAM2 inh 36.4*, GRK2 inh 0.0, PERK inh 1.2, PABP FP inh 69.4 and eIF4H inh -12.6.
Screening CC(C)c1ccc(O)c(NC(=S)NC(=O)c2ccc3c(c2)OCO3)c1 returned MLLE-PAM2 inh 46.8*, GRK2 inh 1.0, PABP FP inh -1.7 and eIF4H inh 4.3.
Screening COc1cccc2sc3ccc(NCCC4CCCN4C)cc3c(=O)c12 (stereo not given) returned MLLE-PAM2 inh -17.5, GRK2 inh 0.0, PABP FP inh 59.5* and eIF4H inh 78.8*.
`COc1ccc(C(=O)NC2(C(F)(F)F)N=C3SCCN3C2=O)cc1` (stereo not given) gave MLLE-PAM2 inh 40.3*, GRK2 inh 0.0, PERK inh -0.6, PABP FP inh 2.6 and eIF4H inh -1.9.
Cc1cc2cc(CNC(=O)NC3CCCCC3)ccc2n1C was read as MLLE-PAM2 inh -3.0, GRK2 inh 16.0, PERK inh -0.5, PABP FP inh 19.7 and eIF4H inh 13.2.
For CC(C)(CO)Nc1ncnc2onc(-c3ccc(F)cc3)c12 the results were MLLE-PAM2 inh 4.8, GRK2 inh 0.0, PABP FP inh 74.1* and eIF4H inh 91.6*.
`COc1ccc(CC(=O)OCn2nnc3ccccc3c2=O)cc1OC` gave MLLE-PAM2 inh 9.7, GRK2 inh 0.0, PERK inh 0.3, PABP FP inh 88.3* and eIF4H inh 92.0*.
COc1cc(O)cc2cc3c(c(O)c12)C(=O)CC(C)(O)O3 (stereo not given) was read as MLLE-PAM2 inh 45.4*, GRK2 inh 0.0, PABP FP inh 61.8* and eIF4H inh 71.9*.
`O=C(O)c1cc(=O)[nH]c2ccccc12` gave MLLE-PAM2 inh -20.8.
For C=CCn1c(SCC(=O)NC2CCS(=O)(=O)C2)nc2scc(C3CC3)c2c1=O (stereo not given) the results were MLLE-PAM2 inh -24.6, GRK2 inh 1.0, PERK inh 0.2, PABP FP inh 0.3 and eIF4H inh -5.2.
Screening O=c1[nH]c2ccc(S(=O)(=O)N3CCN(c4ccc(F)cc4)CC3)cc2o1 returned MLLE-PAM2 inh -6.7, GRK2 inh 0.0, PERK inh 1.9, PABP FP inh -0.9 and eIF4H inh -1.9.
Screening COc1ccc(C2c3[nH]c4ccccc4c3C[C@H]3C(=O)N(C4CCN(Cc5ccccc5)CC4)CC(=O)N23)cc1OC (stereo not given in full) returned MLLE-PAM2 inh -11.8, GRK2 inh 0.0, PABP FP inh 7.3 and eIF4H inh -2.3.
For CC(=O)C(c1ccccc1)C(c1ccccc1)C(C)[N+](=O)[O-] (stereo not given) the results were MLLE-PAM2 inh 5.6, GRK2 inh 2.0, PABP FP inh -2.8 and eIF4H inh -5.9.
For COc1ccc(C(=O)NC(=S)N2CCOCC2)cc1[N+](=O)[O-] the results were MLLE-PAM2 inh -20.8, GRK2 inh 0.0, PABP FP inh -6.6 and eIF4H inh 4.5.
For COc1ccccc1CNC(=O)c1cnccn1 the results were MLLE-PAM2 inh -6.0, GRK2 inh 1.0, PERK inh -0.1, PABP FP inh 3.6* and eIF4H inh 53.5.
For Oc1ccccc1-c1cc(C(F)(F)C(F)F)nc(-c2ccccc2)n1 the results were MLLE-PAM2 inh 8.8, GRK2 inh 2.0, PERK inh 3.0*, PABP FP inh 1.0 and eIF4H inh -7.4.
Screening O=C(N/N=C\C=C\c1ccc([N+](=O)[O-])o1)c1cccs1 returned MLLE-PAM2 inh -18.8, GRK2 inh 38.0, PABP FP inh 52.7* and eIF4H inh 99.7*.
For COc1ccc(C(C)=O)cc1CN1C(=O)NC2(CCCCCCC2)C1=O the results were MLLE-PAM2 inh -1.2, GRK2 inh 0.0, PERK inh 0.7, PABP FP inh -13.2 and eIF4H inh -2.2.
Screening O=C1S/C(=C\C=C\c2ccco2)C(=O)N1c1ccc(O)cc1 returned MLLE-PAM2 inh 7.7, GRK2 inh 4.0, PERK inh 1.6, PABP FP inh 2.3 and eIF4H inh 88.4.
For Oc1cccc2cnccc12 the results were MLLE-PAM2 inh -10.8, GRK2 inh 3.0, PERK inh 1.4, PABP FP inh 2.7 and eIF4H inh 2.6.
O=c1c2ccccc2sn1-c1ccc(F)cc1 was read as MLLE-PAM2 inh 36.9* and GRK2 inh 0.0.

Assay outcomes: PubChem BioAssay, several laboratories
